HCV inh: blocks hepatitis C virus | Huh7.5.1 HCVcc-Cre infection, luciferase reporter, 44 h | 340,000 tested, 3.4% active | Potency, µM (top dose mostly 41.8 µM), for the others: at the highest dose activity change, negative = inhibition, hits mostly inhibitors
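Luciferase read-out (15 sec integration) after a 15 min room-temperature substrate step quantifies HCVcc-Cre infection. Cells, 1,000 per well, had compound added 4 h post-plating, then virus at ~0.5 moi, and were cultured 44 h.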
Pf growth 96h: inhibits malaria parasite growth, 96 h; P. falciparum luciferase reporter growth, 96 h; Potency, µM (doses to about 28.7 µM), without a hit: top-dose activity change, negative = inhibition, hits mostly inhibitors; 320,000 tested, 6.9% active; AID 504834
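Cell-based qHTS: luciferase-tagged P. falciparum in erythrocytes (2% hematocrit, 0.05% parasitemia final) incubated with compounds for 96 hours, 37 C, 5% CO2; luciferase detection reagent then added and luminescence measured.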
AMA1-RON2 inh: disrupts binding of P. falciparum AMA1 to RON2; AlphaScreen AMA1-biotinylated RON2 peptide binding; Potency, µM (top dose mostly 58.2 µM), for the others: top-dose activity change, negative = inhibition, hits mostly inhibitors; 360,000 tested, 0.2% active; AID 720542;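 also: 0% = vehicle wells and -100% = peptide control; nearly all actives have a fitted effect of over 45% in size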
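AMA1 (3D7) with his tag at 25 nM final met compounds first, then biotinylated RON2 peptide at 25 nM; detection used donor plus acceptor beads, 10 µg/mL apiece, read by AlphaScreen after 30 min at room temperature.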
Pf growth 48h: P. falciparum growth inhibition at 48 hours (one generation); P. falciparum luciferase growth in erythrocytes, 48 h; Potency, µM (doses to about 28.7 µM), without a hit: at the highest dose activity change, negative = inhibition, most hits filed as inhibitors; 310,000 tested, 5.9% active; AID 504832
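Read-out is firefly luciferase luminescence from an integrated reporter in P. falciparum, so falling signal marks reduced parasite growth. Infected erythrocytes were at 2% hematocrit and 0.1% parasitemia (final) in Albumax-supplemented RPMI 1640.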
AmpC no deterg: inhibitors of E. coli AmpC beta-lactamase without detergent | 330,000 tested, 0.52% active | AmpC nitrocefin hydrolysis, absorbance 480 nm, 0.0001% Triton | AID 485341 | P00811 | Potency, µM (titrated, usually from 57.1 µM), without a hit: at the top dose activity change, negative = inhibition, usual class: inhibitors;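 also: plate controls were no compound for no effect and no enzyme for full effect; nearly all actives have a fitted effect of over 20% in size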
Target sequence (P00811 whole entry, looked up): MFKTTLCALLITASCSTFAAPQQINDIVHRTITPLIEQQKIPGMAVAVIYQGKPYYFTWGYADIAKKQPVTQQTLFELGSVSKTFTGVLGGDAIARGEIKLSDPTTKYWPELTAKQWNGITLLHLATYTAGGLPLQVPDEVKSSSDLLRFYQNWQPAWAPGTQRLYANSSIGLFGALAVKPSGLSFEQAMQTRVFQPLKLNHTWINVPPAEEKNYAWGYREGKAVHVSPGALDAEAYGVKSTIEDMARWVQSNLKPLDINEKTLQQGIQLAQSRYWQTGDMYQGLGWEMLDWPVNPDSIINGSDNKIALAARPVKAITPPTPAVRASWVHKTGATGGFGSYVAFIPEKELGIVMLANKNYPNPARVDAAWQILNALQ
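20 mM phosphate pH 7.0 + 0.01% (detergent screen) or 0.0001% Triton X-100; 5.3 nM AmpC reagent; cpd preinc 15 min RT; nitrocefin (800 uM stock) to start; A480 q20 s × 4 min; Activity was normalised to no-enzyme and no-compound control wells.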
AmpC detergent: AmpC beta-lactamase inhibition with detergent present; Potency, µM (series often up to 114 µM), inactives show top-dose activity change, negative = inhibition, usual class: inhibitors; 370,000 tested, 0.041% active; P00811; AmpC hydrolysis of nitrocefin, absorbance 480 nm, 0.01% Triton;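 also: 0% = no-compound wells and -100% = no-enzyme wells; nearly all actives have a fitted effect of over 25% in size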
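AmpC (5.3 nM in the dispensed reagent) in 20 mM phosphate pH 7.0 with 0.01% (detergent screen) or 0.0001% Triton X-100 was preincubated with compounds for 15 min at room temperature. Nitrocefin was then added from an 800 uM solution, and hydrolysis was followed at 480 nm.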
Starred values were filed as active, the others as inactive; ? = inconclusive; . = no result given; ! = not active in a repeat; [ ] = remark or other dose. Most compounds without a hit are left out; they make up all but 11% or so of the library. Calls follow the shape of the dose curve; as a rule, active = well fitted curve in the direction sought with a large enough effect; inconclusive = small, poorly fitted or top-dose-only effect, or another doubt; inactive = no such curve, though single readings can be large; an effect the other way counts as inactive or inconclusive. Unless noted, % is scaled to controls: 0 for no effect and ±100 for the full control effect; potency is read from the fitted curve at half-maximal effect.

SMILES	HCV inh	Pf growth 96h	AMA1-RON2 inh	Pf growth 48h	AmpC no deterg	AmpC detergent
Cc1oc(-c2ccccc2Cl)nc1CN(Cc1ccccn1)C[C@@H]1CCC(=O)N1	-4%	?	90%	8%	91%	3%
O=C(NCc1cccc(F)c1)c1cccc(NC(=O)c2nsc3ccccc23)c1	.	.	.	.	.	16%
C=CCOc1ccccc1CN1CCC(C(=O)Nc2cccc(-c3ccn[nH]3)c2)CC1	?	?	-2%	?	0%	0%
CCCOc1cccc(C(=O)N2CCCCC2CCN2CCCCC2)c1 (configuration not stated)	.	.	.	.	.	1%
CC(=O)N1CCCc2cc(S(=O)(=O)N3CCCC(C(=O)Nc4ccc(F)cc4F)C3)ccc21 (configuration not stated)	.	.	.	.	.	-9%
Cc1cc(=O)nc2c3ccccc3n(C(C)C(=O)Nc3c(F)c(F)c(F)c(F)c3F)n12 (configuration not stated)	?	0%	0%	3.3µM*	-26%	-7%
Cc1nn(CCCC(=O)Nc2ccccc2C(F)(F)F)c(=O)c2c1sc1ccccc12	.	.	.	.	.	12%
Cc1cccc(OCC(=O)Nc2ccccc2N2CCN(C)CC2)c1	-9%	8%	-12%	5%	22%	?
CCc1cccc(OCC(=O)Nc2ccc(S(=O)(=O)Nc3cc(C)nc(C)n3)cc2)c1	.	.	.	.	.	4%
COc1ccc(-n2c(=O)c3sc4ccccc4c3n(CC(=O)NCc3ccccc3)c2=O)cc1	.	.	.	.	.	8%
CCC(C)(C)NC(=O)C(c1ccc(OC)cc1)N(C(=O)CCC(=O)Nc1cc(C)on1)C(C)(C)C (configuration not stated)	10%	12µM*	9%	?	65%	2%
COc1ccc(C)cc1NCc1ccc(OC)c(C)c1OC	-4%	0%	28µM*	?	-20%	-7%
Cc1cc(=O)[nH]c(N/N=C/c2c(C)oc3ccccc23)n1	3%	?	7%	?	-1%	2%
COc1cccc(NC(=O)Cn2cc(C#N)c3ccccc32)c1	-25%	67%	3%	15µM*	-25%	2%
COc1ccc(-c2csc3ncnc(N4CCN(S(=O)(=O)c5cccc(C(F)(F)F)c5)CC4)c23)cc1	?	1%	5%	10µM*	-39%	-12%
CN(CCOc1ccc(C=C2C(=O)NC(=O)NC2=O)cc1)c1ccccn1	13%	66%	-2%	-18%	-9%	-10%
CCCCCCCC(=O)NNC(=O)Cc1ccccc1	-1%	54%	31%	26%	-8%	-15%
Cc1ccc(S(=O)(=O)N2CCCC2C(=O)Nc2cc(C)on2)cc1 (configuration not stated)	5%	26%	19%	4.7µM*	-12%	-10%
Cc1cccc(N2CC(C(=O)Nc3cccc(S(=O)(=O)N4CCCCC4)c3)CC2=O)c1C (configuration not stated)	?	?	-6%	?	42%	0%
CCc1ccc(NS(=O)(=O)c2ccc(C(=O)N(C)C)s2)cc1	.	.	.	.	.	3%
COc1ccccc1CN1CCC(CNC(=O)c2cnn(-c3ccc(Cl)cc3)c2C2CCN(C(=O)OC(C)(C)C)CC2)CC1	.	.	.	.	.	23%
COc1ccccc1CNc1cc(-c2ccccc2)ccc1OC	0%	9.3µM*	?	?	-39%	-20%
CN(CC(=O)Nc1ccc(F)cc1)C(=O)COC(=O)c1cc(S(=O)(=O)N(C)C)ccc1N1CCCC1	-26%[8.37 µM]	8.3µM*	0%	12µM*	84%	?
COc1ccc(-c2cc(-c3ccccc3)c(C#N)c(S(C)=O)n2)cc1 (configuration not stated)	22µM*	9%	-3%	.	50%	4%
CCn1ncc2c(OCc3ccc(C#N)cc3)cc(C)nc21	?	15µM*	-5%	.	54%	-6%
SMILES	HCV inh	Pf growth 96h	AMA1-RON2 inh	Pf growth 48h	AmpC no deterg	AmpC detergent
COc1ccc(-c2nn(C)c3sc(C(=O)N4CCN(c5cccc(C)c5C)CC4)cc23)cc1OC	.	.	.	.	.	-1%
Cc1cccn2c(=O)c3cc(S(=O)(=O)c4ccccc4)c(=N)n(Cc4ccco4)c3nc12	7%	12%	10%	?	19%	2%
COCC(=O)N1CCCN(c2nc3c(C)cccc3cc2C#N)CC1	-20%	.	5%	-9%	34%	?
COc1cc(C(=O)Nc2nc(-c3ccc(C)cc3)cs2)ccc1OCC(=O)N1CCOCC1	11µM*	?	-9%	?	135%	?
Cc1cccc(N2CC(C(=O)Nc3nnc(SCCN4CCOCC4)s3)CC2=O)c1 (configuration not stated)	-20%	?	11%	-14%	-15%	-4%
Cc1ccc(O)c(C(=O)c2cc(C#N)c3nc4ccccc4n3c2)c1	5µM*	41%	-6%	12%	3%	1%
COc1cccc(C(=O)Nc2nc(-c3ccc(S(=O)(=O)N4CCOCC4)cc3)cs2)c1	10µM*!	2%	-13%	12µM*	-8%	4%
Cc1ccc2cc(CCNC(=O)c3ccc(C)c([N+](=O)[O-])c3)c(=O)[nH]c2c1	-19%	4.7µM*	7%	?	-20%	?
CCOC(=O)c1ccc(N2C(=O)C=CC2=O)cc1	?	.	1%	22%	-27%	1%
COCCNc1nnc(SCC(=O)Nc2sc3c(c2C(=O)c2ccccc2)CCCC3)s1	2.5µM*	9.3µM*	-17%	?	64%	-17%
COc1ccc(Br)cc1C(=O)N/N=C/c1ccc([N+](=O)[O-])cc1	1%	-3%	9%	53%	-44%	2%
Cc1ccc([N+](=O)[O-])cc1NC(=O)CNC1CCCCC1	-24%	-12%	-3%	12µM*	-5%	?
COc1ccc(C2=NOC(Cn3nc(C(=O)O)cc3-c3ccccc3)C2)cc1 (configuration not stated)	12%	78%	-8%	7%	-22%	-14%
O=C(NCCCN1CCCC1)C1CCN(C(=O)c2cc3sccc3n2Cc2ccc(F)cc2)CC1	25µM*	10µM*	7%	.	154%	-12%
COc1cc(/C=N/NC(=O)c2ccc(-c3ccccc3)cc2)cc(OC)c1OC	-13%	17µM*	4%	?	95%	?
CC(=O)NNC(=S)NC(=O)C(c1ccccc1)c1ccccc1	?	?	114%	2.1µM*	-32%	2%
CCCCn1c(CN2CCN(c3ccccc3)CC2)nc2c1c(=O)n(C)c(=O)n2C	7.1µM*	?	-3%	?	?	-4%
O=C(NCc1ccccc1Cl)c1ccc(Nc2nc3ccccc3n3nnnc23)cc1	.	.	.	.	.	12%
